Source: PubChem BioAssay
Potency and affinity values are given separately. Inconclusive results are not listed. The source made the active and inactive calls.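 Rule for the calls, unless noted: active = falling signal with fitted half-maximal potency no higher than twice the top valid tested dose; inconclusive = poor fit quality, or flat fit spanning -70% to -30%; inactive = potency over limit, rising signal, or flat fit inside 30%.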

Legend:
[1] = Cryptococcus neoformans growth inhibition, dose response, Alamar Blue, cherry-picks (AID 686998)
[2] = inducers of Cryptococcus neoformans cell lysis, dose response, AK release luminescence, cherry-picks (AID 687000;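 active = fitted dose curve reaches 40% lysis signal rise at or below the highest valid concentration tested for that sample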;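 note: luminescent detection of adenylate kinase leaking from lysed yeast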)
[3] = HepG2 cell cytotoxicity, dose response, cytotoxicity control, cherry-picks, set 2 (AID 687002;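 active = a dose-response fit showing signal loss, with half-maximal concentration no higher than twice the top tested dose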)
[4] = HeLa cell cytotoxicity, dose response, cytotoxicity control, ATP luminescence, cherry-pick samples (AID 687004;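 active = a fitted half-maximal concentration no higher than twice the top valid tested dose, with signal falling as cells die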)

Measured: outcome

CNC(=O)CSc1ncnc2c1cnn2-c1ccccc1
inactive: all assays above

O=C(Nc1ccccc1)N[C@@H]1CC[C@@H](CCNC(=O)c2ccccc2F)O[C@H]1CO
inactive: all assays above

CO[C@H]1CN(C)C(=O)c2cc(NC(=O)Nc3cccc(F)c3)ccc2OC[C@H](C)N(C)C[C@H]1C
inactive: all assays above

CCC(C(=O)Nc1c(C)cc(C)cc1C)N1CCCCCC1 (centres undefined)
inactive: all assays above

COc1cccc(S(=O)(=O)Nc2ccc3c(c2)[C@@H]2C[C@H](CC(=O)NC4CCCCC4)O[C@H](CO)[C@@H]2O3)c1
inactive: all assays above

COc1ccc(-n2ncc3c(SCC(=O)NNC(C)=O)ncnc32)cc1
inactive: all assays above

N#Cc1ccc(C23CC4(C2)[C@H](CN(Cc2ccc(-c5ccccc5)cc2)[C@@H]4c2ccccc2)C3c2ccc(C(F)(F)F)cc2)cc1 (some centres undefined)
inactive: all assays above

CC(C)NC(=O)N[C@H]1CC[C@@H](CCNC(=O)C2CC2)O[C@@H]1CO
inactive: all assays above

O=C(Nc1ccc(F)cc1)N1C[C@@H]2[C@H](c3ccccc31)[C@H](CO)N2Cc1cocn1
inactive: all assays above

O=C(Nc1ccccc1)N1CCCCN2[C@H](C1)[C@H](c1ccc(C#CC3CC3)cc1)[C@@H]2CO
inactive: all assays above

C[C@@H]1CN([C@H](C)CO)C(=O)c2cc(NS(=O)(=O)c3cn(C)cn3)ccc2O[C@H]1CN(C)C(=O)Nc1cccc2ccccc12
inactive: all assays above

Cc1noc(C)c1NC(=O)Nc1cccc2c1O[C@H](CN(C)S(=O)(=O)c1cn(C)cn1)[C@H](C)CN([C@H](C)CO)C2=O
inactive: all assays above

Cc1cccc(C)c1NC(=O)C(CCc1ccccc1)N1CCN(CCN(C)C)CC1 (centres undefined)
inactive: all assays above

CO[C@H]1CN(C)C(=O)c2cc(NC(=O)c3ccccc3F)ccc2OC[C@H](C)N(C(C)=O)C[C@H]1C
inactive: all assays above

CN1C(=O)c2cc(NS(C)(=O)=O)ccc2OC[C@@H]2O[C@@H](CC(=O)O)CC[C@H]21
inactive: all assays above

CN(C)C(=O)c1ccc(-c2ccc([C@H]3[C@H](CO)N4CCCCN(CCC(F)(F)F)C[C@@H]34)cc2)cc1
inactive: all assays above

CC(C)NC(=O)Nc1cccc2c1O[C@@H](CN(C)C(=O)Nc1ccccc1)[C@@H](C)CN([C@@H](C)CO)C2=O
inactive: all assays above

Cc1cc(C)c(NC(=O)C2CCC(=O)N2)c(C)c1 (centres undefined)
inactive: all assays above

COCC(=O)N1[C@H](C#N)[C@H](c2ccc(C#Cc3ccccc3F)cc2)[C@H]1CO
inactive: all assays above

CCCNC(=O)C[C@@H]1CC[C@@H]2[C@@H](COc3ccc(NC(=O)CCC)cc3C(=O)N2C)O1
inactive: all assays above

C[C@H](CO)N1C[C@H](C)[C@@H](CN(C)S(=O)(=O)c2ccccc2)Oc2c(NC(=O)Nc3cccc4ccccc34)cccc2C1=O
inactive: all assays above

CCCC#Cc1ccc2c(c1)O[C@@H](CN(C)C)[C@@H](C)CN([C@@H](C)CO)S2(=O)=O
inactive: all assays above

Cc1cccc(NC(=O)C2NC(=O)CC2c2ccccc2)c1C (centres undefined)
inactive: all assays above

CCS(=O)(=O)N1CCCCN2[C@H](CO)[C@@H](c3ccc(-c4ccc(C#N)cc4)cc3)[C@@H]2C1
inactive: all assays above

COCCNC(=O)C[C@@H]1C[C@H]2c3cc(NC(=O)C4CCC4)ccc3O[C@H]2[C@@H](CO)O1
inactive: all assays above

O=C(c1cccnc1)N1CCC(Oc2ccc(C(=O)N3CCCC(O)C3)cc2)CC1 (centres undefined)
inactive: all assays above

C[C@@H]1CN([C@@H](C)CO)C(=O)c2cc(NS(=O)(=O)c3cn(C)cn3)ccc2O[C@@H](C)CCCCO[C@H]1CN(C)C
inactive: all assays above

COCC#Cc1cnc2c(c1)C(=O)N([C@@H](C)CO)C[C@@H](C)[C@@H](CN(C)C(=O)C1CC1)O2
inactive: all assays above

CCNC(=O)COc1cccc(C(=O)NCc2ccccc2)c1
inactive: all assays above

CN1C(=O)c2cccc3c(S(=O)(=O)N(C)C)ccc1c23
inactive: all assays above

C[C@H]1CN([C@@H](C)CO)C(=O)c2cccc(NS(C)(=O)=O)c2O[C@@H]1CN(C)Cc1ccc(-c2ccccc2)cc1
inactive: all assays above

C[C@@H]1CN([C@@H](C)CO)C(=O)c2cc(NC(=O)C3CCCCC3)ccc2O[C@@H](C)CCCCO[C@@H]1CN(C)C(=O)NC1CCCCC1
inactive: all assays above

O=C(C[C@@H]1C[C@@H]2c3cc(NC(=O)C4CCC4)ccc3O[C@@H]2[C@H](CO)O1)NCc1cccc(F)c1
inactive: all assays above

CC(C)NC(=O)N(C)C[C@@H]1OCCCC[C@H](C)Oc2ccc(NC(=O)Cc3ccccc3)cc2C(=O)N([C@H](C)CO)C[C@H]1C
inactive: all assays above

CC(=O)N1[C@@H](CO)[C@H](c2ccc(-c3ccccc3)cc2)[C@@H]1CNC(=O)C1CC1
inactive: all assays above

O=C(c1cccc(F)c1)N1C[C@@H]2[C@H](c3ccccc31)[C@H](CO)N2Cc1cocn1
inactive: all assays above

CNC[C@@H]1Oc2c(NS(=O)(=O)c3cccs3)cccc2C(=O)N([C@@H](C)CO)C[C@H]1C
inactive: all assays above

O=C(Nc1ccc(Cl)c([N+](=O)[O-])c1)c1ccco1
inactive: all assays above

CNC[C@@H]1OCCCC[C@H](C)Oc2ccc(NC(=O)c3ccccc3)cc2C(=O)N([C@@H](C)CO)C[C@@H]1C
inactive: all assays above

CC(C)(C)NC(=O)CSc1ncnc2c1cnn2-c1ccccc1
inactive: all assays above

COc1ccc(NC(=O)Nc2ccc3c(c2)C(=O)N([C@@H](C)CO)C[C@@H](C)[C@H](CN(C)C(=O)Cc2ccccc2)OCCCC[C@H](C)O3)cc1
inactive: all assays above

CC(C)NC(=O)N(C)C[C@@H]1OCCCC[C@H](C)Oc2ccc(NC(=O)c3ccccc3)cc2C(=O)N([C@H](C)CO)C[C@H]1C
inactive: all assays above

O=C(Cc1cccs1)N1CCN(c2ccccc2)CC1
inactive: all assays above

COc1ccc(C#Cc2cnc3c(c2)C(=O)N([C@@H](C)CO)C[C@H](C)[C@@H](CN(C)C(=O)CC2CC2)O3)cc1
inactive: all assays above

C[C@H](CO)N1C[C@H](C)[C@H](CN(C)Cc2ccncc2)Oc2ccc(NC(=O)CCC(F)(F)F)cc2C1=O
inactive: all assays above

Cc1cccc(C)c1NC(=O)CN1CCN(C(=O)CNC(=O)c2ccc(N3CCCC3=O)cc2)CC1
inactive: all assays above

O=C(O)C/C(=C\c1cccc(NC(=O)c2ccccc2Cl)c1)c1nc2ccccc2s1
inactive: all assays above

CCCC(=O)N1CCCC1(C)C(=O)Nc1cc(C)ccc1C (centres undefined)
inactive: all assays above

CO[C@@H]1CN(C)C(=O)c2ccc(NC(=O)NC(C)C)cc2OC[C@H](C)NC[C@@H]1C
inactive: all assays above

O=C(c1cccc(F)c1)N1CCCCN2[C@@H](CO)[C@H](c3ccc(-c4ccncc4)cc3)[C@@H]2C1
inactive: all assays above

COc1ccc(NC(=O)N(C)C[C@H]2OCCCC[C@@H](C)Oc3ccc(NC(=O)c4ccccc4)cc3C(=O)N([C@@H](C)CO)C[C@H]2C)cc1
inactive: all assays above

COCC(=O)N1C[C@H](C)[C@H](OC)CN(C)C(=O)c2ccc(NC(=O)NC(C)C)cc2OC[C@@H]1C
inactive: all assays above

CC=Cc1ccc2n(c1=O)C[C@@H]1[C@@H](CO)[C@H](C(=O)N3CCCCC3)N(Cc3ccccc3)[C@H]21 (mixture of isomers)
inactive: all assays above

COc1ccc(C2CC(c3cccs3)=NN2C(=O)c2ccc(Br)o2)cc1 (centres undefined)
inactive: all assays above

O=C(C[C@H]1CC[C@H](NC(=O)Nc2ccc(C(F)(F)F)cc2)[C@H](CO)O1)NCc1cccc(F)c1
inactive: all assays above

O=C(NCCc1ccccc1)[C@H]1[C@H](CO)[C@H]2Cn3c(cccc3=O)[C@@H]1N2C(=O)C1CCC1
inactive: all assays above
